# Laboratory results: ChEMBL document CHEMBL3988442, “University of Dundee, Small-Polar-MMV Screening Library” (2021)
# Out of some 66,000 compounds screened, about 960 (1.5%) showed an effect of 50% or more. The entries come from a sample that favours strong results as a whole.
# Tested on: Trypanosoma brucei
# Experiment: Trypanosoma brucei 72 hour study
# Format: functional, organism-based
# Set-up: scale not given: in the data most compounds retested in dose-response had high values
structure (smiles),measurement,setting,value
O=C(O)C(F)(F)F.c1csc(CN2C[C@H](OCC3CC3)[C@H]3COC[C@H]32)n1,Percent Effect,"30.3 µM, […]",-56.8%
Cc1cc(C)n(C2CN(CC(O)c3cc(F)ccc3F)C2)n1 (stereo unspecified),Percent Effect,"30.3 µM, […]",7.425%
same,Percent Effect,"10 mM, 10 mM as filed; unlikely as a test dose",-39.98%
CCN1C(=O)CCC12CCCN(Cc1ccc(F)cc1)CC2.O=C(O)C(F)(F)F (stereo unspecified),Percent Effect,"30.3 µM, […]",-27.1%
C[C@H]1CN(C(=O)N(C)C)C[C@@]12CCN(c1ccsc1)C2=O,Percent Effect,"30.3 µM, […]",-235.1%
C[C@@H]1CN(C(=O)c2ccsc2)C[C@]12CCN(c1ccsc1)C2=O,Percent Effect,"30 µM, 30.03 µM",49.54%
C[C@@H]1CN(C(=O)NC2CC2)C[C@]12CCN(c1ccsc1)C2=O,Percent Effect,"30 µM, 30.03 µM",50.13%
Cc1ccnn1CCC(=O)N1CCCC1c1cc2cccnc2[nH]1.Cl (stereo unspecified),Percent Effect,"30.3 µM, […]",-12.68%
Cc1cccc(CN2C[C@@H]3COC[C@]3(CNC(=O)c3ccno3)C2)n1.O=C(O)C(F)(F)F.O=C(O)C(F)(F)F,Percent Effect,"30 µM, 30.03 µM",26.49%
Cc1nc(N2CCCC2)ncc1-c1cc(O)nc(N2CCCC2)n1,Percent Effect,"30 µM, 30.03 µM",64.4%
Cc1nc(N2CCCC2)ncc1-c1cc(O)nc(N2CCCCC2)n1,Percent Effect,"30.3 µM, […]",-25.67%
Cc1nc(N2CCCCC2)ncc1-c1cc(O)nc(N2CCCCC2)n1,Percent Effect,"30.3 µM, […]",-25.73%
CCOCC1CN(C(=O)c2cscn2)Cc2cnn(CC3CC3)c21 (stereo unspecified),Percent Effect,"30 µM, 30.03 µM",-19.67%
CCOCC1CN(S(=O)(=O)N(C)C)Cc2cnn(C)c21.O=C(O)C(F)(F)F (stereo unspecified),Percent Effect,"30 µM, 30.03 µM",56.34%
CCOCC1CN(S(=O)(=O)N(C)C)Cc2cnn(CC3CC3)c21.O=C(O)C(F)(F)F (stereo unspecified),Percent Effect,"30 µM, 30.03 µM",-18.48%
CCOCC1CN(S(=O)(=O)N(C)C)Cc2cnn(CC)c21.O=C(O)C(F)(F)F (stereo unspecified),Percent Effect,"30 µM, 30.03 µM",-21.09%
CCOCC1CN(C(=O)c2cnccn2)Cc2cnn(CC3CC3)c21.O=C(O)C(F)(F)F (stereo unspecified),Percent Effect,"30 µM, 30.03 µM",61.22%
CCOCC1CN(C(=O)c2cccn2C)Cc2cnn(CC3CC3)c21.O=C(O)C(F)(F)F (stereo unspecified),Percent Effect,"30 µM, 30.03 µM",19.58%
O=C(CC1CC1)N1CCN(Cc2cccnc2)c2ncccc2C1.O=C(O)C(F)(F)F.O=C(O)C(F)(F)F,Percent Effect,"30.3 µM, […]",-18.28%
C1CCC(CN2Cc3nnn(CC4CC4)c3C(COCC3CC3)C2)C1.O=C(O)C(F)(F)F (stereo unspecified),Percent Effect,"30.3 µM, […]",-7.314%
CCCS(=O)(=O)N1C[C@H]2C[C@H](C(=O)N3CCN(C)CC3)[C@@H](C1)O2.O=C(O)C(F)(F)F,Percent Effect,"30.3 µM, […]",2.556%
Cn1ccc(C(=O)NC2CCC23CCN(Cc2cnn(C)c2)CC3)c1.O=C(O)C(F)(F)F (stereo unspecified),Percent Effect,"30 µM, 30.03 µM",-26.08%
O=C(c1cccnc1)N(Cc1ccncc1)C1CC1,Percent Effect,"30 µM, 30.03 µM",-21.55%
CC(C)CN(C(=O)Nc1cccnc1)C1CC1,Percent Effect,"30 µM, 30.03 µM",-2.145%
O=C(Nc1cccnc1)N(Cc1ccccc1)C1CC1,Percent Effect,"30 µM, 30.03 µM",60.16%
COc1ccc(CNC2CCN(CCc3ccncc3)CC2)cc1O,Percent Effect,"30 µM, 30.03 µM",21.52%
Fc1ccc(CNC2CCN(CCc3ccncc3)CC2)cc1F,Percent Effect,"30 µM, 30.03 µM",6.927%
Cc1ccc(CNC2CCN(CCc3ccncc3)CC2)cc1C,Percent Effect,"30 µM, 30.03 µM",51.93%
O=C(O)C(F)(F)F.O=C1CCCN1Cc1nnc2n1CCCN(Cc1ccco1)C2,Percent Effect,"30.3 µM, […]",-37.98%
CC(C)(C)CC(=O)NCCn1nc(C2CCNC2)c2cccnc21.Cl (stereo unspecified),Percent Effect,"30.3 µM, […]",-18.41%
COCc1noc(Cn2c(=O)[nH]c3ccccc32)n1,Percent Effect,"30 µM, 30.03 µM",-41.22%
CCN1CCOCC12CCN(C(=O)Cc1cccs1)CC2.O=C(O)C(F)(F)F,Percent Effect,"30.3 µM, […]",-18.12%
CCN1CCOCC12CCN(C(=O)Cc1ccccc1)CC2.O=C(O)C(F)(F)F,Percent Effect,"30 µM, 30.03 µM",60.57%
O=C(Cc1ccccc1)N1CCC2(CC1)COCCN2CC1CC1.O=C(O)C(F)(F)F,Percent Effect,"30 µM, 30.03 µM",11.75%
CCN1CCC2(CC1)CC(NCc1cccc(C)n1)c1ccccc1O2.O=C(O)C(F)(F)F.O=C(O)C(F)(F)F.O=C(O)C(F)(F)F (stereo unspecified),Percent Effect,"30 µM, 30.03 µM",-8.099%
CCc1nc(-c2cncnc2C2CCCNC2)no1.Cl (stereo unspecified),Percent Effect,"30.3 µM, […]",10%
O=S(=O)(NCCc1nc(-c2cccnc2)n[nH]1)NCc1ccccc1,Percent Effect,"30.3 µM, […]",-84.2%
CCc1noc(CS(=O)(=O)c2cccc(OC)c2)n1,Percent Effect,"30.3 µM, […]",-11.01%
Cc1cc2c(=O)n(CC(=O)N3CCn4cccc4C3C(C)C)cnc2s1 (stereo unspecified),Percent Effect,"30.3 µM, […]",-7.761%
O=C(NCc1ccnc(C2CCCOC2)n1)c1cccs1 (stereo unspecified),Percent Effect,"30.3 µM, […]",-2.313%
O=C(O)C(F)(F)F.c1cnc(NC2COC3(CCN(Cc4nccs4)CC3)C2)cn1 (stereo unspecified),Percent Effect,"30.3 µM, […]",-510.2%
Cc1cc(NC(=O)Nc2ccc3c(ccn3CCN(C)C)c2)n(C)n1,Percent Effect,"30.3 µM, […]",55.17%
COC(=O)Cn1c(=O)nc2n1C(=O)N(c1cccc(Cl)c1)C2,Percent Effect,"30 µM, 30.03 µM",-8.775%
Cc1ccc2nc(-c3nc4c([nH]3)CCCNC4=O)cn2c1,Percent Effect,"30 µM, 30.03 µM",99.29%
Cc1ccc(C2COCCN2C(=O)c2ccc(F)c(F)c2)o1 (stereo unspecified),Percent Effect,"30 µM, 30.03 µM",29.67%
O=C(Cc1ccc(F)c(F)c1)NC1COc2ccccc2C1=O (stereo unspecified),Percent Effect,"30.3 µM, […]",53.93%
